Hit rate of the full screen: of about 5,500 compounds, about 2,000 (36%) were called active. Roughly 18% stayed inconclusive and do not appear here. Rule as the data show it: active = normalized growth mostly below about 0.91 (no sharp cut-off); inconclusive = no clear call, values can overlap the other calls; inactive = mostly above about 0.92. The list shows a part of the results.
Experiment: chemical genetic growth profiling, strain panel (AID 1159580);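 also: tested at 20 µM; growth read once vehicle control cultures reached saturation at 30 °C; 1 = growth at the plate median or of vehicle wells; lower values mean less growth of the strain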
Conditions: S. cerevisiae deletion strains, growth OD

Measured: normalized growth

O=C1C(NCc2ccccc2)=C(NCc2ccccc2)C(=O)c2ccccc21
active: locus YDR226W, strain ADK1, active compounds read low 0.893 | locus YFR028C, strain CDC14, active compounds read low 0.881 | locus YJR016C, strain ILV3, active compounds read low 0.898 | locus YNL207W, strain RIO2, active compounds read low 0.874
inactive: locus YAR019C, strain CDC15, active compounds read low 0.929 | locus YBL105C, strain PKC1, active compounds read low 0.915 | locus YBR135W, strain CKS1, active compounds read low 0.918 | locus YBR136W, strain MEC1, active compounds read low 0.913 | locus YBR160W, strain CDC28, active compounds read low 0.92 | locus YDL017W, strain CDC7, active compounds read low 0.922 | locus YDL028C, strain MPS1, active compounds read low 0.904 | locus YDL101C, strain DUN1, active compounds read low 0.916 | locus YDL108W, strain KIN28, active compounds read low 0.897 | locus YDL132W, strain cdc53, active compounds read low 0.907 | locus YDL214C, strain PRR2, active compounds read low 0.869 | locus YDR052C, strain DBF4, active compounds read low 0.931 | locus YDR054C, strain cdc34, active compounds read low 0.921 | locus YDR477W, strain SNF1, active compounds read low 0.839 | locus YER123W, strain YCK3, active compounds read low 0.845 | locus YER133W, strain GLC7, active compounds read low 0.839 | locus YFL009W, strain cdc4, active compounds read low 0.902 | locus YFL029C, strain CAK1, active compounds read low 0.913 | locus YFR003C, strain YPI1, active compounds read low 0.912 | locus YFR019W, strain FAB1, active compounds read low 0.942 | locus YGR040W, strain KSS1, active compounds read low 0.825 | locus YGR052W, strain FMP48, active compounds read low 0.893 | locus YGR092W, strain DBF2, active compounds read low 0.744 | locus YHR030C, strain SLT2, active compounds read low 0.885 | locus YHR079C, strain IRE1, active compounds read low 0.979 | locus YHR082C, strain KSP1, active compounds read low 0.883 | locus YHR205W, strain SCH9, active compounds read low 0.931 | locus YIL147C, strain SLN1, active compounds read low 0.895 | locus YJL095W, strain BCK1, active compounds read low 0.886 | locus YJL128C, strain PBS2, active compounds read low 0.885 | locus YJL157C, strain FAR1, active compounds read low 0.833 | locus YJR066W, strain TOR1 (second series), active compounds read low 0.775 | locus YJR066W, strain TOR1, active compounds read low 0.879 | locus YKL048C, strain ELM1, active compounds read low 0.829 | locus YKL067W, strain YNK1, active compounds read low 0.862 | locus YKL101W, strain HSL1, active compounds read low 0.875 | locus YKL193C, strain SDS22, active compounds read low 0.906 | locus YKL203C, strain TOR2, active compounds read low 0.84 | locus YLR113W, strain HOG1, active compounds read low 0.895 | locus YLR133W, strain CKI1, active compounds read low 0.856 | locus YLR403W, strain SFP1, active compounds read low 0.802 | locus YML070W, strain DAK1, active compounds read low 0.871 | locus YMR001C, strain CDC5, active compounds read low 0.896 | locus YMR205C, strain PFK2 (second series), active compounds read low 0.878 | locus YMR277W, strain FCP1, active compounds read low 0.903 | locus YNL006W, strain LST8, active compounds read low 0.923 | locus YNL020C, strain ARK1, active compounds read low 0.845 | locus YNL161W, strain CBK1, active compounds read low 0.922 | locus YNL183C, strain NPR1, active compounds read low 0.904 | locus YNL222W, strain SSU72, active compounds read low 0.925 | locus YNL307C, strain MCK1 (second series), active compounds read low 0.842 | locus YOL078W, strain AVO1, active compounds read low 0.911 | locus YOL136C, strain PFK27, active compounds read low 0.884 | locus YOR061W, strain CKA2, active compounds read low 0.817 | locus YOR119C, strain RIO1, active compounds read low 0.784 | locus YOR231W, strain MKK1, active compounds read low 0.954 | locus YOR329C, strain SCD5, active compounds read low 0.935 | locus YPL031C, strain PHO85, active compounds read low 0.837 | locus YPL153C, strain RAD53, active compounds read low 0.826 | locus YPL204W, strain HRR25, active compounds read low 0.827 | locus YPL209C, strain IPL1, active compounds read low 0.934 | locus YPL256C, strain CLN2, active compounds read low 0.986 | locus YPR025C, strain CCL1, active compounds read low 0.93 | locus YPR106W, strain ISR1, active compounds read low 0.899 | locus YPR111W, strain DBF20, active compounds read low 0.91 | strain NNK1, active compounds read low 0.902 | strain TSCII, active compounds read low 0.907

Source: PubChem BioAssay AID1159580 (chemical genetic matrix, 2015)
